# According to the supplement of paper PMC7156485:
# Where “and” joins values, the source holds several entries; their conditions need not be identical. Identical values can stand only once. ± gives the standard deviation of the averaged measurements.
# Key:
# Details in all cases: concentration: 10 µM; 24 h
# HCC1569 [1] = test: cell number relative to DMSO (% of DMSO); higher = more cells (less growth inhibition / toxicity)
# Summary of the method: (§1)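 After 24 h at 37 °C with compounds at 10 µM, in triplicate, HCC1569 and TDF cells were fixed with 3.7% formaldehyde. Immunostaining used a rabbit anti-H1.0 antibody and an AlexaFluor 647 secondary, with DAPI, and six fields per well were imaged at ×10. H1.0 nuclear intensity or cell number is presented as percent of the plate control, from the median of replicates, with HCC1569 values smoothed for positional effects.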
# TDF [2] = test: as above
# Summary of the method: as §1
# TDF [3] = test: H1.0 immunofluorescence intensity relative to DMSO (% of DMSO); higher = stronger H1.0 induction, active = 120 or more
# Summary of the method: as §1
# HCC1569 [4] = test: H1.0 immunofluorescence intensity relative to DMSO (% of DMSO); higher = stronger H1.0 induction, active = 140 or more
# Summary of the method: as §1
# 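For H1.0 immunofluorescence intensity relative to DMSO in this document: TDF is a line of transformed human dermal fibroblasts of mesenchymal origin.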
# 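For cell number relative to DMSO in this document: TDF denotes transformed human dermal fibroblasts of mesenchymal origin.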
Compound,cell number (HCC1569 [1]),cell number (TDF [2]),H1.0 immunofluorescence intensity (TDF [3]),H1.0 immunofluorescence intensity (HCC1569 [4])
NC(C(=O)NC1C(=O)N2C(C(=O)O)=C(Cl)CSC12)c1ccccc1 (centres undefined) [Cefaclor],101,99.5,103 (inactive),85.8 (inactive)
COc1cc(C(=O)OCCCN2CCCN(CCCOC(=O)c3cc(OC)c(OC)c(OC)c3)CC2)cc(OC)c1OC [Dilazep],107,93.1,103 (inactive),91.6 (inactive)
CS(=O)(=O)CCNCc1nc(-c2ccc3ncnc(Nc4ccc(OCc5cccc(F)c5)c(Cl)c4)c3c2)cs1.Cl.Cl,88.4,99.7,99.4 (inactive),136 (inactive)
CC1=C(C(=O)O)N2C(=O)C(NC(=O)C(N)C3=CCC=CC3)C2SC1 (centres undefined) [Cephadrine],100,101,96.3 (inactive),88 (inactive)
NCCCC(O)(P(=O)([O-])O)P(=O)(O)O [Alendronate],106,102,94.3 (inactive),117 (inactive)
CCCn1cnc2c1c(=O)n(CCCCC(C)=O)c(=O)n2C [Propentofylline],104,113,90.3 (inactive),100 (inactive)
CCN(CC)CCNC(=O)c1cc(S(C)(=O)=O)ccc1OC.Cl [Tiapride hydrochloride],111,107,96.7 (inactive),99.3 (inactive)
Nc1sc2c(c1C(=O)c1ccc(Cl)cc1)CCCC2,102,96.8,95 (inactive),98.9 (inactive)
"COc1ccccc1N1CCN(CCCNc2c(C)c(=O)n(C)c(=O)n2C)CC1 [Urapidil, 5-Methyl-]",105,121,96.7 (inactive),108 (inactive)
C#CC1(O)CCC2C3C(C)CC4=C(CCC(=O)C4)C3CCC21C (centres undefined) [Tibolone],100,96.7,102 (inactive),110 (inactive)
CN(C)CCOC(=O)COc1ccc(Cl)cc1.Cl [Centrophenoxine hydrochloride],101,98.6,103 (inactive),107 (inactive)
O=C(NCCNCC(O)COc1ccc(O)cc1)N1CCOCC1.O=C(O)C=CC(=O)O (centres undefined) [Xamoterol hemifumarate],104,98.5,88.7 (inactive),109 (inactive)
N[C@@H](Cc1c[nH]c2ccccc12)C(=O)O [L-Tryptophan],101,103,96.6 (inactive),108 (inactive)
COc1ccc2c(c1)c(CC(=O)O)c(C)n2C(=O)c1ccc(Cl)cc1 [Indomethacin],101 ± 1.8,106 ± 20,91.3 (inactive),102 (inactive)
CS(=O)(=O)O.N=C(N)SCCc1ccc(OCc2ccc([N+](=O)[O-])cc2)cc1,88.6,78.2,125 (active),158 (active)
Nc1[nH]nc2nc3ccccc3nc12,95,104,101 (inactive),115 (inactive)
"CCCCCC#CCC(O)C=CC=CC=CC(O)CCCC(=O)O (centres undefined) [14,15-Dehydroleukotriene B4]",101,96.7,105 (inactive),101 (inactive)
O=c1onc2n1-c1cc(Br)ccc1OC2,97.4,104,94 (inactive),96 (inactive)
Cn1cnc2c1c(=O)[nH]c(=O)n2C [Theobromine],104 ± 3,99 ± 6.1,96.4 (inactive),95.9 (inactive)
COc1c2occc2c(OC)c2c(=O)cc(C)oc12 [Khellin],101,76.6,111 (inactive),100 (inactive)
C=C(C)C1CCC2(C(=O)O)CCC3(C)C(CCC4C5(C)CCC(O)C(C)(C)C5CCC43C)C12 (centres undefined) [Betulinic acid],101,108,96.3 (inactive),97 (inactive)
O=C(O)c1ccc(-c2c[nH]c3ncc(-c4ccccc4)cc23)cc1C1CCCC1,71.1 and 70.9,69.4 and 71.3,95.6 (inactive) and 106 (inactive),152 (active) and 146 (active)
O=C(Nc1ncc([N+](=O)[O-])s1)c1ccc([N+](=O)[O-])c(Cl)c1 [3-chloro-4-nitro-N-(5-nitrothiazol-2-yl)benzamide],84.1,83.6,108 (inactive),122 (inactive)

Compound,cell number (HCC1569 [1]),cell number (TDF [2]),H1.0 immunofluorescence intensity (TDF [3]),H1.0 immunofluorescence intensity (HCC1569 [4])
C[N+]1(C)C2CC(OC(=O)C(O)(c3cccs3)c3cccs3)CC1C1OC12.[Br-] (centres undefined) [Tiotropium Bromide],105,97.1,95.7 (inactive),114 (inactive)
CCCCCC(O)C=CC1=C(CC=CCCCC(=O)O)C(=O)CC1 (centres undefined) [Prostaglandin B2],109,109,92 (inactive),97.4 (inactive)
O=C(C=Cc1ccc(O)c(O)c1)c1ccc(O)cc1O [Butein],74.3,89.2,94.3 (inactive),133 (inactive)
CCOc1nc2cccc(C(=O)O)c2n1Cc1ccc(-c2ccccc2-c2nc(=O)o[nH]2)cc1,79.7,101,103 (inactive),137 (inactive)
"CCCCCC(O)CCC1C(O)CC(=O)C1CCCCCCC(=O)O (centres undefined) [13,14-Dihydro-prostaglandin E1]",97.1,104,94.9 (inactive),103 (inactive)
CC(C)CCNC(=O)C(CC(C)C)NC(=O)C1OC1C(=O)O (centres undefined),106,96.1,100 (inactive),92.5 (inactive)
CC(C)Cn1c(=O)n(C)c(=O)c2[nH]cnc21 [3-Isobutyl-1-methylxanthine],114,118,90.5 (inactive),88.2 (inactive)
"CCCCCC=CCC=CCCCCCCCCC(=O)O [10(Z),13(Z)-Nonadecadienoic acid]",98.3,96.2,109 (inactive),103 (inactive)
CC(C)N(CCC(=O)c1ccc2ccccc2c1)Cc1ccccc1.Cl,96.2,92.5,102 (inactive),119 (inactive)
COC1=C(OC)C(=O)C(CCCCCCCCCCO)=C(C)C1=O [Idebenone],101.26 ± 0.079,96.02 ± 0.62,101 (inactive),102 (inactive)
COc1cc(CC2C(=O)OCC2Cc2ccc(OC)c(OC)c2)ccc1O (centres undefined),80.5,74.6,103 (inactive),156 (active)
O=C1CCc2ccc(OCCCCN3CCN(c4cccc(Cl)c4Cl)CC3)cc2N1 [Aripiprazole],95.5,97,96.2 (inactive),126 (inactive)
COc1ccc(CC(=O)NC(N=C(NC#N)Nc2cccc3ncccc23)C(C)(C)C)cc1OC (centres undefined),99.9,107,93.5 (inactive),96.8 (inactive)
"O=c1ccc2cc3ccoc3cc2o1 [7H-furo[3,2-g]chromen-7-one]",96.4,105,90.3 (inactive),93.5 (inactive)
CC(C)(CO)C(O)C(=O)NCCC(=O)O (centres undefined) [Pantothenic acid],104,95.9,106 (inactive),98.2 (inactive)
CCCCCCCCCCCCCC(=O)NC(C)C(O)c1ccccc1 [L-erythro MAPP],97.3,103,98 (inactive),108 (inactive)
CC[N+](CC)(CC)CC(=O)Nc1c(C)cccc1C.[Br-] [Lidocaine N-ethyl bromide quaternary salt],106,108,88.4 (inactive),94.3 (inactive)
CC(C)OC(=O)C(C)(C)Oc1ccc(C(=O)c2ccc(Cl)cc2)cc1 [Fenofibrate],99.6 ± 2.2,106.6 ± 0.69,95 (inactive),109 (inactive)
C[n+]1cc2c3c(ccc2c2ccc4cc5c(cc4c21)OCO5)OCO3 [Sanguinarine],93.5,93.6,98.2 (inactive),114 (inactive)
NC(=S)c1ccc[n+](C2OC(COP(=O)([O-])OP(=O)(O)OCC3OC(n4cnc5c(N)ncnc54)C(OP(=O)([O-])O)C3O)C(O)C2O)c1.[Na+] (centres undefined) [Thio-NADP sodium],94.1,100,91.7 (inactive),104 (inactive)
COc1ccc(C2(C#N)CCC(C(=O)O)CC2)cc1OC1CCCC1 (centres undefined),105,99.6,98.8 (inactive),90.2 (inactive)
CCS(=O)(=O)CCn1c([N+](=O)[O-])cnc1C [Tinidazole],107,104,102 (inactive),105 (inactive)
Nc1nc(=O)n(C2CSC(CO)O2)cc1F (centres undefined) [Emtricitabine],105,99.4,96.1 (inactive),105 (inactive)
